Here are results for eight molecules from PubChem BioAssay (Tox21).

Records with an inconclusive call do not appear. Calls of active or inactive are those of the source. Unless noted, calls come from the whole dose curve.

Assay [1] in a line: Nuclear factor erythroid 2-related factor 2/antioxidant responsive element (Nrf2/ARE) small molecule agonists: qHTS cell viability counter screen in human keratinocytes (AID 1919968; active = well fitted curve in the direction sought with a large enough effect in the repeat runs; an effect the other way counts as inactive or inconclusive; note: nearly all actives have a fitted effect of over 55% in size). The essentials: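 Parallel cytotoxicity read: KeratinoSens HaCaT cells, compound treatment 23 h, viability by CellTiter-Fluor fluorescence 1 h post-reagent.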
For orientation: Quantitative high-throughput screening tests each substance at several concentrations.

The nature of assay [2]: Nuclear factor erythroid 2-related factor 2/antioxidant responsive element (Nrf2/ARE) small molecule agonists: luciferase reporter gene qHTS assay in human keratinocytes (AID 1919969). Note: nearly all actives have a fitted effect of over 35% in size. Note: potency is the fitted concentration of half-maximal effect. Background: A reporter such as luciferase makes a cellular process visible.
Assay [3] deals with Gonadotropin-releasing hormone receptor (Homo sapiens) (UniProt P30968). The assay is described as follows: Human gonadotropin-releasing hormone receptor (GnRHR) small molecule agonists, calcium flux assay in GnRHR-HEK293 cells (AID 1920063). Note: nearly all actives have a fitted effect of over 35% in size. The essentials: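 Calcium flux, agonist mode, human GnRHR stably integrated in HEK293; dye 1 h at 37 C before compound; Ex/Em=480/540 kinetic read, 3 min; 15 concentrations, triplicate.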
Chain of Gonadotropin-releasing hormone receptor (Homo sapiens) (P30968 whole entry, looked up): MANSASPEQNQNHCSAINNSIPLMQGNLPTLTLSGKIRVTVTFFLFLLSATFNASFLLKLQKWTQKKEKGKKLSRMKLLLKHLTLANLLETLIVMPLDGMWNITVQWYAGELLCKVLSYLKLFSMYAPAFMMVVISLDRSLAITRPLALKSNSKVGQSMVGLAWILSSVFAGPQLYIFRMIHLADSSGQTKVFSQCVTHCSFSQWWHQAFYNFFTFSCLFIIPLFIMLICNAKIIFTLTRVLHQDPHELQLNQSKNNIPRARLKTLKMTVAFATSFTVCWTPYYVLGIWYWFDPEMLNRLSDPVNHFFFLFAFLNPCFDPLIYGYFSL
(Calcium assays in cells follow changes in intracellular calcium, usually with a dye or a luminescent sensor.)

Assay [4] deals with KiSS-1 receptor (Homo sapiens) (UniProt Q969F8). The assay can be described thus: Human kisspeptin (KISS1R) small molecule agonists, calcium flux assay in KISS1R-HEK293 cells (AID 1920064; active = well fitted curve in the direction sought with a large enough effect in the repeat runs; an effect the other way counts as inactive or inconclusive). The essentials:
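Triplicate 15-concentration series were applied to dye-loaded human KISS1R HEK293 cells, and agonist-evoked calcium fluorescence was captured for 3 min.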

Assay [5] in a line: G protein-coupled receptor (GPCR) small molecule agonists, calcium flux assay: HEK293 wild type cell line counter screen (AID 1920065). The essentials: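 Non-specific calcium responders were flagged by adding DMSO-dissolved compounds to dye-loaded cells and reading 480/540 nm fluorescence each second for 3 min; ATP served as positive control.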
Assay [6] is described as follows: p53 small molecule agonists, cell-based qHTS assay with human liver microsomes (AID 1963577).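 Note: p53 response element beta-lactamase reporter cells with liver microsomes plus NADPH.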 The essentials:
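HLM-supplemented p53RE-bla reporter assay: 16 h compound exposure at 37 C, microsomes and NADPH each 0.5 mg/mL final, read by fluorescence intensity.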

Assay [7] is described as follows: p53 small molecule agonists, cell-based qHTS assay with rat liver microsomes (AID 1963578). The essentials:
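Quantitative HTS of the Tox21 10K library: p53RE-bla cells, rat liver microsomes plus NADPH at 0.5 mg/mL final each, 16 h at 37 C, beta-lactamase fluorescence detection.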

Assay [8] can be described thus: p53 small molecule agonists, cell-based qHTS assay with human liver microsomes: qHTS cell viability counter screen (AID 1963579). Note: nearly all actives have a fitted effect of over 45% in size. The essentials:
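Viability of p53RE-bla cells is measured as CellTiter-Glo luminescence following a 16 h, 37 C incubation with compound, liver microsomes from human donors and NADPH.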

Assay [9] in a line: p53 small molecule agonists, cell-based qHTS assay with rat liver microsomes: qHTS cell viability counter screen (AID 1963580). Note: nearly all actives have a fitted effect of over 45% in size. The essentials: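 Cytotoxicity counter screen: intracellular ATP read by CellTiter-Glo luminescence in the p53 reporter wells. HCT-116 p53RE-bla cells were treated for 16 h at 37 C alongside rat liver microsomes and NADPH, each 0.5 mg/mL final.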
The nature of assay [10]: p53 small molecule agonists, cell-based qHTS assay (AID 1963582; active = well fitted activation curve with a large enough effect in the signal ratio in the repeat runs, not every such curve was filed as active; the % refers to the signal ratio). The essentials:
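Beta-lactamase reporter cells (p53RE-bla) treated with compounds for 16 h at 37 C; FRET substrate, 2 h, room temperature; fluorescence intensity.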

Assay [11] concerns the target 5-hydroxytryptamine receptor 2A (Homo sapiens) (UniProt P28223). The assay can be described thus: 5-hydroxytryptamine receptor 2A (HTR2A) small molecule antagonists, cell-based qHTS assay (AID 1963586). Note: nearly all actives have a fitted effect of over 45% in size. The essentials:
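CHO cells stably expressing human HTR2A were plated for 18 h at 37 C, then loaded with calcium dye for 1 h. Compounds were preincubated 5 min at room temperature before DOI (4 nM solution) was added. Kinetic fluorescence was read for 3 min.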

For assay [12] the target is unchanged. The assay can be described thus: 5-hydroxytryptamine receptor 2A (HTR2A) small molecule agonists, cell-based qHTS assay (AID 1963587). Note: nearly all actives have a fitted effect of over 30% in size. The essentials: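 Kinetic calcium-flux fluorescence (2 min, 1 sec intervals) after compound addition in agonist mode. HTR2A-CHO cells were cultured 18 h, then dye-loaded 1 h at 37 C.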
The target in assay [13] is Muscarinic acetylcholine receptor M1 (Homo sapiens) (UniProt P11229). The assay can be described thus: Cholinergic receptor muscarinic 1 (CHRM1) small molecule antagonists, cell-based qHTS assay (AID 1963588). Note: nearly all actives have a fitted effect of over 40% in size. The essentials:
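Compounds were tested at 15 concentrations in three independent runs. Dye-loaded CHRM1-CHO cells were exposed 5 min at room temperature before stimulation by acetylcholine added at 50nM. Intracellular calcium was read kinetically on FDSS for 3 min.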

Assay [14] has the same target. The assay is described as follows: Cholinergic receptor muscarinic 1 (CHRM1) small molecule agonists, cell-based qHTS assay (AID 1963589). Note: nearly all actives have a fitted effect of over 35% in size. The essentials: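 qHTS, 15-point titration, 3 independent runs: compounds pin-transferred onto dye-loaded CHRM1-CHO cells (human M1), calcium fluorescence followed every second to detect agonism.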
Assay [15] is described as follows: cAMP Responsive Elements (CRE) small molecule agonists, cell-based qHTS assay (AID 1963590). The essentials:
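Quantitative HTS for CRE agonists: HEK 293T CRE-bla cells, overnight plating, 3 h compound incubation at 37 C/5% CO2, then 2 h room-temperature LiveBLAzer B/G FRET substrate loading.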

A short description of assay [16]: p53 small molecule agonists, cell-based qHTS assay: qHTS cell viability counter screen (AID 1963581). Note: nearly all actives have a fitted effect of over 45% in size. The essentials: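 Multiplexed with the reporter read, a CellTiter-Glo step (30 min, room temperature) gauges ATP-based viability of HCT-116 p53RE-bla cells after 16 h compound incubation at 37 C.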
Assay [17] in a line: cAMP Responsive Elements (CRE) small molecule antagonists, cell-based qHTS assay (AID 1963591; active = well fitted inhibition curve with a large enough effect in the signal ratio in the repeat runs, not every such curve was filed as active; the % refers to the signal ratio). The essentials:
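Fluorescence intensity from cleaved LiveBLAzer B/G substrate (2 h, room temperature) quantified CRE-bla activity in HEK 293T cells exposed 3 h to compound with 0.25 uM final NKH477.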

Assay [18] addresses D(2) dopamine receptor (Homo sapiens) (UniProt P14416). The assay can be described thus: Dopamine D2 receptor (DRD2) small molecule agonists, cell-based qHTS assay (AID 1963594). Note: nearly all actives have a fitted effect of over 35% in size. The essentials:
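cAMP accumulation in DRD2-HEK293 cells measured by HTRF after 1 h detection; compounds added 10 min before NKH477 (200nM […]) forskolin-analogue stimulation, 30 min at room temperature, with Ro20-1724 present at 0.1 mM final.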

The target in assay [19] is Beta-2 adrenergic receptor (Homo sapiens) (UniProt P07550). The assay is described as follows: Adrenergic beta2 receptor (ADRB2) small molecule antagonists, cell-based qHTS assay (AID 1963592). Note: series mostly up to about 92 µM; nearly all actives have a fitted effect of over 50% in size. The essentials:
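Assay format: CHO-ADRB2 cells, 18-20hr seeding at 37C/5% CO2, then compound plus 1nM isoproterenol agonist mix for 0.5hr RT. Homogeneous time-resolved fluorescence cAMP detection after 1hr, expressed as 665/615 nm ratio.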

Assay [20] addresses D(2) dopamine receptor (Homo sapiens) (UniProt P14416). The assay can be described thus: Dopamine D2 receptor (DRD2) small molecule antagonists, cell-based qHTS assay (AID 1963595; active = well fitted inhibition curve with a large enough effect in the signal ratio in the repeat runs, with a control signal flat; the % refers to the signal ratio). The essentials:
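HEK293 cells stably expressing DRD2 were preincubated with 0.1 mM Ro20-1724, then with compound for 10 min at room temperature. Cells were stimulated with 200 nM NKH477 plus 12 nM quinpirole for 30 min, and cAMP was read by HTRF.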

Chain of Beta-2 adrenergic receptor (Homo sapiens) (P07550 whole entry, looked up): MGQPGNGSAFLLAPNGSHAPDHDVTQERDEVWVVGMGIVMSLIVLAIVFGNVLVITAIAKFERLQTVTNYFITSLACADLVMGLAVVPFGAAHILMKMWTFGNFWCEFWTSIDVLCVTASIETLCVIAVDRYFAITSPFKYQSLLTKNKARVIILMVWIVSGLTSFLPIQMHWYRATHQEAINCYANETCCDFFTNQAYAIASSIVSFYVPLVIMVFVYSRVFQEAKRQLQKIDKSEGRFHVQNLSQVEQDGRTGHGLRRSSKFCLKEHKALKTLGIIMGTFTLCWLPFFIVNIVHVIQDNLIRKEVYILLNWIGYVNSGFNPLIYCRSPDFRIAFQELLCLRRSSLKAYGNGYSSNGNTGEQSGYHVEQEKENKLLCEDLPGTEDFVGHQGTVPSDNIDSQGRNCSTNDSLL
Chain of D(2) dopamine receptor (Homo sapiens) (P14416 whole entry, looked up): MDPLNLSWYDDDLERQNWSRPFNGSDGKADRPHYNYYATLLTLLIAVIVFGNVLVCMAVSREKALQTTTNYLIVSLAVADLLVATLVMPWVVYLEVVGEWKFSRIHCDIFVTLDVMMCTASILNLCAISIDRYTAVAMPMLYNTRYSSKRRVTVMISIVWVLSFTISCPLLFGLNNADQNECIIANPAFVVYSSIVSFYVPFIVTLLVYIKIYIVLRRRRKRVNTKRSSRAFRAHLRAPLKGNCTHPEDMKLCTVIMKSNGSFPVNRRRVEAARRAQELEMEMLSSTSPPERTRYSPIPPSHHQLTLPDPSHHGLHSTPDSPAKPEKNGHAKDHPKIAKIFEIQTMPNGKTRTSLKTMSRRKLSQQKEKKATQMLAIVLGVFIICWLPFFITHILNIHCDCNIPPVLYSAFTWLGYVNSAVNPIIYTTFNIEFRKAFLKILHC
Chain of Muscarinic acetylcholine receptor M1 (Homo sapiens) (P11229 whole entry, looked up): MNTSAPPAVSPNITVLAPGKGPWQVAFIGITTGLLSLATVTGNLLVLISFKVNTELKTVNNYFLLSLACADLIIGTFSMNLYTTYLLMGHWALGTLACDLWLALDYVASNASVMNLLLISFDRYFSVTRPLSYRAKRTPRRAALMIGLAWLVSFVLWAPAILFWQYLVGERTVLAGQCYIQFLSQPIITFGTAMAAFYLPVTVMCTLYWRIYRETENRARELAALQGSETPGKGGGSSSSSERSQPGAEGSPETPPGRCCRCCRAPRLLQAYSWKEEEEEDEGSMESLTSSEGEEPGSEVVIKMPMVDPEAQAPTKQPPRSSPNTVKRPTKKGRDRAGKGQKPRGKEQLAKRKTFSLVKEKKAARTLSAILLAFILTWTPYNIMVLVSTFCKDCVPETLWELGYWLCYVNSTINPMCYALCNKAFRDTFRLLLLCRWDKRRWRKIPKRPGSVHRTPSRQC
Chain of 5-hydroxytryptamine receptor 2A (Homo sapiens) (P28223 whole entry, looked up): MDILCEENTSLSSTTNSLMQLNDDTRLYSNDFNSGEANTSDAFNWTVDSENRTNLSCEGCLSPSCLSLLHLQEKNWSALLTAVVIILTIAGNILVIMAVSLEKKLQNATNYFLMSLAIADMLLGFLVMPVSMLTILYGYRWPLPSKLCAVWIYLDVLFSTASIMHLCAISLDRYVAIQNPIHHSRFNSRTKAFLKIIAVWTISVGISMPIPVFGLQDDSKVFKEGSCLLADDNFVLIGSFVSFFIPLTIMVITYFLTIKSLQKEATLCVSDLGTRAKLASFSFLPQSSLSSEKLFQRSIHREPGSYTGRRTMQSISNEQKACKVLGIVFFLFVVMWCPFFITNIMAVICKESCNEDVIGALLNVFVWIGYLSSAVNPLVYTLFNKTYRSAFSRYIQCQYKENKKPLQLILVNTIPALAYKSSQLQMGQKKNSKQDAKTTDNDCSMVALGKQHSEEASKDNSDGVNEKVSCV
Chain of KiSS-1 receptor (Homo sapiens) (Q969F8 whole entry, looked up): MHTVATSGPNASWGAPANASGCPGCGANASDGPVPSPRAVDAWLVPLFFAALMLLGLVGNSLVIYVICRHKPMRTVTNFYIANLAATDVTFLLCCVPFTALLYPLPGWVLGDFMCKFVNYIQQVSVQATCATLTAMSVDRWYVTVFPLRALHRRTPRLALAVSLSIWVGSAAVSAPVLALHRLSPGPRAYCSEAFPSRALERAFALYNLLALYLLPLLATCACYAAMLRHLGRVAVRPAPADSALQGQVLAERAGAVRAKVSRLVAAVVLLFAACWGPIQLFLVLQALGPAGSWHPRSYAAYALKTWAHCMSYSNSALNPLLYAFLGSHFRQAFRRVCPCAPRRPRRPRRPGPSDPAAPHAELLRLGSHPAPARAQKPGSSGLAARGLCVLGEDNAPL

As for `CN(C)c1ccc(N(C)C)cc1`, the Potency entry in [1], in assay [3], in assay [4], in [5], in assay [6] and in assay [7] was “inactive” in each case. For the same molecule, the Potency result in [8], in [9], in assay [10], in assay [11], in assay [12] and in assay [13] was “inactive” throughout. Also, the Potency result in [14] and in assay [15] was “inactive” in each case. Moreover, the Potency in [2] is 54.6 µM (active).
In the case of `COc1cccc(C=O)c1`, the Potency entry in [1], in assay [2], in [3], in assay [4], in assay [5] and in [6] was “inactive” in each case. The Potency entry in assay [7], in assay [8], in assay [9], in [16], in assay [11] and in assay [12] was “inactive” throughout. In addition, the Potency result in assay [13], in assay [15], in [17] and in assay [18] was “inactive” each time.
In the case of `COc1ccc(C=O)cc1`, the Potency result in assay [1], in [2], in assay [3], in assay [4], in assay [5] and in assay [6] was “inactive” each time. Further, the Potency result in assay [7], in assay [8], in [9], in assay [16], in [11] and in assay [12] was “inactive” each time. For the same molecule, the Potency entry in assay [13], in [14], in assay [15], in assay [17], in [19] and in assay [18] was “inactive” throughout. For the same molecule, the Potency result in assay [20] was “inactive”.
With `CCCCC1C(=O)NC(=O)N(C2CCCCC2)C1=O` (configuration not stated), the Potency result in [1], in assay [2], in assay [3], in [4], in [5] and in [6] was “inactive” each time. Besides, the Potency entry in assay [7], in [8], in [9], in assay [10], in [11] and in [12] was “inactive” throughout. Besides, the Potency entry in [13], in [14], in [15], in assay [17], in assay [19] and in assay [18] was “inactive” throughout.
As for `N[C@@H](Cc1ccc(N(CCCl)CCCl)cc1)C(=O)O`, the Potency result in [1], in [2], in [3], in assay [4], in [5] and in assay [6] was “inactive” each time. Also, the Potency entry in assay [7], in [8], in assay [9], in [16], in [15] and in assay [17] was “inactive” throughout. Moreover, the Potency entry in assay [19], in [18] and in assay [20] was “inactive” each time.
Take `CC(C)Nc1nc(Cl)nc(NC(C)C)n1`: the Potency entry in [1], in assay [2], in assay [3], in assay [4], in assay [5] and in assay [6] was “inactive” throughout. Further, the Potency result in assay [7], in assay [8], in [9], in assay [10], in assay [11] and in assay [12] was “inactive” each time. In addition, the Potency entry in assay [13], in assay [14], in [15], in assay [17], in [19] and in [18] was “inactive” in each case. Moreover, the Potency entry in [20] was “inactive”.
With `N#Cc1cc(Br)c(O)c(Br)c1`, the Potency result in assay [1], in [2], in assay [3], in [4], in assay [5] and in assay [6] was “inactive” throughout. Further, the Potency result in [7], in assay [8], in assay [9], in assay [16], in assay [11] and in assay [12] was “inactive” throughout. In addition, the Potency entry in [13], in assay [14], in [17], in assay [19], in assay [18] and in assay [20] was “inactive” each time.
`O=[N+]([O-])c1ccccc1O`: the Potency result in assay [1], in assay [2], in [3], in assay [4], in assay [5] and in assay [6] was “inactive” throughout. The Potency entry in assay [7], in assay [8], in [9], in assay [16], in assay [11] and in assay [14] was “inactive” throughout. The Potency result in assay [15], in [17], in [19], in assay [18] and in [20] was “inactive” each time.
